Experimental data reported in PubChem BioAssay AID1445 (SRMLSC, 2008).
“And” between values parts separate entries of the source, which are not always exact repeats. Identical values can stand only once. The whole screen tested about 220,000 compounds, of which about 910 (0.41%) were called active. The sample holds actives, similar compounds and a random draw of the others, so the mix is not that of the screen. Results with a measured potency or affinity are listed apart. Values without a mark were called inactive.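 Rule for the calls: active = primary inhibition above the hit cutoff, then over 50% inhibition at one or more dose response concentrations (cut at about 23% in these data, passing the limit was not always enough); inconclusive = conflicting primary data, or primary hits not chosen for dose response; inactive = low primary inhibition, or under 50% at every dose.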

biological target: Aminopeptidase N (Plasmodium falciparum (isolate 3D7)) (UniProt O96935); assay: malaria alanyl aminopeptidase activity blockers – biochemical, fluorogenic H-Leu-NHMec substrate, 1536-well (AID 1445); conditions: recombinant M1AAP, H-Leu-NHMec fluorogenic kinetic assay; at 30 µM, hits give high values unless noted;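 note: plate controls were DMSO full reaction for no effect and no enzyme background for full effect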
Sequence (O96935 whole entry, looked up): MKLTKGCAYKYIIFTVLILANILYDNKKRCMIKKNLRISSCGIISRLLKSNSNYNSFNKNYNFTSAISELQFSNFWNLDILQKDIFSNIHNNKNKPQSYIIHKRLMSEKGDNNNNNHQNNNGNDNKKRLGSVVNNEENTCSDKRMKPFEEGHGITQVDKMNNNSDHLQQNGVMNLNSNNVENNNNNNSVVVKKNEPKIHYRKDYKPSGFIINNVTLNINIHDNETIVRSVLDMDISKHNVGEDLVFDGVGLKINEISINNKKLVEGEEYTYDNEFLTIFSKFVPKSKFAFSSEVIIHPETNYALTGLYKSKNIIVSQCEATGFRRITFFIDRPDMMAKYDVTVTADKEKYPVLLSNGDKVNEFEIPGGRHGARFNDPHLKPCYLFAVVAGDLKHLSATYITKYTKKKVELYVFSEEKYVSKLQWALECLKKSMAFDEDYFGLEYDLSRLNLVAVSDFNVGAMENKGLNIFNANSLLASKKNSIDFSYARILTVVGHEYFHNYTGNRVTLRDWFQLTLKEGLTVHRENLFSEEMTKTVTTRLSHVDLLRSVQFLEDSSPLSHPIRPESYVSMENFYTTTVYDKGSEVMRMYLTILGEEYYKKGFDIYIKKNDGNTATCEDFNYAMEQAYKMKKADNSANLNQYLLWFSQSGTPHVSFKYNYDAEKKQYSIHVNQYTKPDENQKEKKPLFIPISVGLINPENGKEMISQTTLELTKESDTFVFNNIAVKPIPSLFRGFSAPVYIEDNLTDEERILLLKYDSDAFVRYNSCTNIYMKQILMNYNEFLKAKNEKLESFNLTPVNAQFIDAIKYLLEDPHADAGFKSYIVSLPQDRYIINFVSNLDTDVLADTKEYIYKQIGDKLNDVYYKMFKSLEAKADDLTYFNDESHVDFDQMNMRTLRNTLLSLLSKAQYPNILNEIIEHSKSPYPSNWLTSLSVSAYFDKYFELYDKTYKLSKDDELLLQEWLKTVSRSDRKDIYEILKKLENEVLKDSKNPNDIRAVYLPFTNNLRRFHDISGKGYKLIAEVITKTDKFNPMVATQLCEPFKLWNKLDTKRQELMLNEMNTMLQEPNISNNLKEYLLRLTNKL

SMILES | inhibition
CCOc1cc(C(N)=O)cc(Br)c1OC | -3.95%
CC(=O)c1sc(-c2ccccc2)cc1NS(=O)(=O)c1ccccc1 | -0.36%
Cc1ccc2[nH]c(=O)c(CN3CCCCC3)c(-c3ccccc3)c2c1 | -7.69%
Cc1cccc(NC(=S)NCCc2ccc3c(c2)OCCO3)c1C | 0.53%
COc1ccc(-n2c(=S)[nH]c3cc(C(=O)NCc4ccco4)ccc3c2=O)cc1OC | 7.75% and 12.6%
CCOc1ccc(CCNC(=O)C2CCCN(c3nn4c(=O)cc(C)nc4s3)C2)cc1 (configuration not stated) | 1.13%
Cc1ccc(NC(=O)c2cc(C(C)(C)C)nn2Cc2ccccc2)cc1 | 5.05%
O=C(O)CCc1ccc(-c2ccccc2)n1NC(=O)c1sc2ccccc2c1Cl | 24.7% (active)
Cn1c(=O)[nH]c(=O)c2c1nc(N1CCCCC1)n2C/C=N/NC(=O)c1cc(Br)ccc1O | 20.9%
CCOCCCNC(=O)CN(c1cc([N+](=O)[O-])ccc1OC)S(C)(=O)=O | 2.57%
CCc1n[nH]c(=S)n1/N=C/c1ccccc1OCc1ccc(Cl)cc1 | 3.79%
CCOC(=O)C1CCCN(CC(=O)/C=C2/N(C)c3ccccc3C2(C)C)C1 (configuration not stated) | 9.72%
Cc1c(C(c2ccc(O)cc2)c2c(C)n(C)n(-c3ccccc3)c2=O)c(=O)n(-c2ccccc2)n1C | -4.97%
Cc1ccc(CNC(=O)C(Cc2ccccc2)NS(=O)(=O)c2cccs2)cc1 (configuration not stated) | -3.28%
COc1ccc(C2CC(c3ccc4ccccc4c3)=NN2C(=O)COC(=O)C2CCC(=O)N2)cc1 (configuration not stated) | 2.25%
Cc1cc([N+](=O)[O-])ccc1NC(=S)NC(=O)C(c1ccccc1)c1ccccc1 | 9.66%
CCOC(=O)N1CCC(NC(=O)c2ccc3c(c2)sc2nc(-c4ccc(OC)cc4)cn23)CC1 | 6.96%
O=C(/C=C/c1cccc(Br)c1)N1CCN(c2ccccn2)CC1 | 12.4%
CCc1nnc(NC(=O)CSc2nnc(-c3ccco3)o2)s1 | -0.37%

SMILES | inhibition
Cc1ccc(-c2n[nH]c(=O)c3ccccc23)cc1N | 12.6%
CC1Nc2ccccc2C(=O)N1NS(=O)(=O)c1ccccc1 (configuration not stated) | 1.49%
Cc1ccc(SCC(=O)Nc2ccccc2C(=O)O)cc1 | -0.6%
COc1ccccc1NC(=S)N1CCCC1 | 8.78%
CCOc1cc(C2C3=C(CCCC3=O)N(C)C3=C2C(=O)CCC3)cc(Cl)c1O | 18.7%
COc1ccc(CNC(=S)NC(C)CCc2ccccc2)cc1 (configuration not stated) | -0.16%
COC(=O)c1ccc(COc2ncnc3c(Cl)cc(Cl)cc23)o1 | 1.47%
O=C(NCCc1nc2ccccc2[nH]1)c1ccco1 | -3.58%
CC(Oc1cc(F)ccc1[N+](=O)[O-])C(=O)N(C)CC(=O)Nc1ccccc1C(F)(F)F (configuration not stated) | 7.16%
Cc1ccc(-c2nnc(SCC(=O)Nc3ccc4c(c3)oc3ccccc34)n2C)c(Cl)c1 | 3.17%
Cc1cc(Cl)ccc1OCC(=O)OC(C)C(=O)NC(N)=O (configuration not stated) | -2.23%
Cc1ccc(S(=O)(=O)N(C)C)cc1NC(=O)COC(=O)c1sc2cc(Cl)ccc2c1Cl | -0.59%
COc1ccc(/C=C/C(=O)NC(=S)Nc2ccc(S(N)(=O)=O)cc2)cc1 | 9.42%
C[C@H](NC(=O)c1nc[nH]c1C(=O)NCCCCCNC(=O)OC(C)(C)C)C(=O)OC(C)(C)C | -4.42%
CN(Cc1nc(-c2ccccn2)no1)S(=O)(=O)c1ccc(Cl)cc1 | 0.8%
Cn1c(=O)n(CCc2ccccc2)c(=O)c2c1ncn2Cc1ccccc1 | 2.43%
O=c1[nH]c2cc(Cl)c([N+](=O)[O-])nc2[nH]1 | 11.7%
O=C(Nc1nccs1)c1csc2c1CCCC2 | 8.61%
COc1ccc(/C=N/N=C2/NC(=O)C(CC(=O)NC(C)C)S2)cc1 (configuration not stated) | 10.2%

SMILES | inhibition
Cc1ccccc1NC(=O)c1ccc(S(=O)(=O)N(C)C)cc1 | 0.67%
CC1=NN(C(=O)Cc2ccc([N+](=O)[O-])cc2)C(O)(c2cccnc2)C1 (configuration not stated) | 7.72%
O=C(N/N=C/c1cccc(O)c1)c1ccc(NC(=O)c2cccc([N+](=O)[O-])c2)cc1 | 3.44%
Cc1ccc(S(=O)(=O)C2CS(=O)(=O)CC2O)cc1 (configuration not stated) | -0.11%
CC(C)=CC(=O)NCCc1ccccc1 | 0.11%
CCC(=O)NC(=S)Nc1c(C)cc(Br)cc1C | 0.48%
O=C(C1CCC1)N1CCN(Cc2ccccc2)CC1 | 7.01%
C/C=C/C(=O)N1CC2(CC(c3cccc(NC(=O)CC(c4ccccc4)c4ccccc4)c3)=NO2)C[C@H]1C(N)=O (some centres not stated) | 12.4%
CCCS(=O)(=O)N1CCCC(C(=O)c2cccc(Cl)c2)C1 (configuration not stated) | 2.05%
CCN1C(=O)C2(C(C(=O)c3cc4ccccc4o3)=C(O)C(=O)N2CCCN2CCOCC2)c2ccccc21 (configuration not stated) | 2.91%
CCC(=O)Nc1ccc(-c2nc3ccccc3c(=O)o2)cc1 | 2.53%
Cc1cccc2cc(CN(C(=O)c3cnccn3)C3CCCCC3)c(Cl)nc12 | 5.74%
CCc1c(C)c2cc(Cl)c(O)c(CN3CCCCC3)c2oc1=O | -1.01%
CCOC(=O)c1cnc(Nc2nc3ccccc3o2)nc1C | 0.38%
N=C1/C(=C\c2ccc(-c3ccc(C(=O)O)cc3)o2)C(=O)N=C2SC=C(c3ccccc3)N12 | 8.48%
N#Cc1c(N)sc2c1CCCCCC2 | 7.78%
CC(NCC1(N2CCOCC2)CCCCC1)C(=O)Nc1ccc(Cl)cc1Cl (configuration not stated) | -2.83%
Cc1ccc(-c2csc3ncnc(NS(=O)(=O)c4ccc(Cl)cc4)c23)cc1 | -5.44%
CC(C)(C)NC(=O)CSc1nnc(Cc2ccccc2)n1CC1CCCO1 (configuration not stated) | 2.88%
